# Assay results from PubChem BioAssay AID1259343 (VanderVen Lab, College of Veterinary Medicine, Cornell …, 2017).
# Among all 6,200 compounds or so, about 2,900 (47%) were called active. So high a share suggests a set chosen from earlier hits. The list shows a part of the results. Values without a mark were called inactive. Cut-off read from the data, not from the text of the source: active = inhibition above about 50%; inactive = the rest.
# Assay: Mycobacterium tuberculosis growth inhibition, primary screen (AID 1259343)
# Details: inhibition: at 10 µM, stronger effect = higher value; outcome: 10 uM
row,SMILES,inhibition
1,CCOc1ccccc1C(=O)Nc1cc(C)nn1-c1nc(C)cc(=O)[nH]1,101% (active)
2,CCc1ccc(C(=O)NCc2cccc(C(=O)Nc3ccncc3)c2)o1,51.8% (active)
3,CC1CC1C(=O)NCc1ccc(Oc2ccc(F)cc2)cc1 (centres undefined),-11.6%
4,Cc1cc(C)cc(NC(=O)CCC(=O)c2ccc3ccccc3c2)c1,72.2% (active)
5,CCCc1nc2oc3ccccc3c(=O)c2c(=O)n1-c1ccc(C)cc1,-28%
6,CCOc1ccccc1OCCOc1ccccc1F,88.9% (active)
7,Cn1c(SC2CCCc3ccccc32)nnc1-c1ccco1 (centres undefined),27.9%
8,Nc1nc(-c2ccc(Cl)s2)cs1,86.7% (active)
9,Nc1c2ccccc2nc2ccccc12 (tested in a mixture with another compound),90.3% (active)
10,CCn1cc(C(CC(=O)O)c2cccc(F)c2)c2ccccc21 (centres undefined),18.8%
11,O=S(=O)(Nc1cc(F)ccc1F)c1cc(Cl)cc(Cl)c1,64.2% (active)
12,Cc1ccccc1OCC1CCCN(Cc2nc(Cc3ccccc3F)no2)C1 (centres undefined),47%
13,Brc1ccc(Oc2nnc(-c3ccccc3)s2)cc1,43.2%
14,O=c1[nH]c(=S)[nH]c(O)c1N=Nc1ccc(SC(F)F)cc1,99.5% (active)
15,O=C1c2ccccc2-c2nn(CN3CCN(c4ccccc4)CC3)c3cccc1c23,31.3%
16,Fc1ccc(-c2c[nH]c(=S)[nH]2)cc1,90.2% (active)
17,O=C(Cc1cc(-c2ccc(F)cc2)on1)NCCC1=CCCCC1,36.7%
18,COC(=O)c1c(C)[nH]c(C(=O)NC(C)Cc2cccc(Cl)c2)c1C (centres undefined),30%
19,CCN(CCNC(=O)NCC1CCCC1)C(=O)OC(C)(C)C,47.4%
20,C=CCNC(=S)NN=C1C=C(C)CC(C)(C)C1,103% (active)
21,Cc1nn(CO)c(C)c1Sc1ccc(Br)cc1,36.4%
22,Cc1cccc(C(=O)Nc2cc(-c3cccs3)nn2-c2nc(C(C)C)cc(=O)[nH]2)c1,-9.66%

row,SMILES,inhibition
1,CC(CCc1ccccc1)N=c1c([N+](=O)[O-])nn(-c2ccccc2)n1O (centres undefined),102% (active)
2,Cc1ccc(-c2csc3nc[nH]c(=S)c23)cc1C,31.2%
3,CCN1CCc2c(sc(NC(=O)c3ccco3)c2-c2nc3ccccc3s2)C1,87.1% (active)
4,COC(=O)c1c(NC(=O)c2ccccc2Br)sc(C)c1C,88.2% (active)
5,CC[n+]1c(-c2ccccc2)c2cc(N)ccc2c2ccc(N)cc21,99.5% (active)
6,Cc1nnc(NC(=O)c2ccc(S(=O)(=O)Nc3cccc(C(F)(F)F)c3)o2)s1,66.4% (active)
7,O=C(c1cc2cc(F)ccc2[nH]1)N1CCCC(CO)(Cc2cccc(Cl)c2)C1 (centres undefined),68.2% (active)
8,O=C(CSc1ccc2nc(-c3ccccc3)cn2n1)c1ccccc1,65.7% (active)
9,CSc1cccc(NC(=O)c2cc(=O)c(OCc3ccc(F)cc3)c[nH]2)c1,85.5% (active)
10,CC(=O)O[C@H]1CC[C@@]2(C)C(=CC[C@@H]3[C@H]2CC[C@]2(C)C(c4cccnc4)=CC[C@@H]32)C1,27.2%
11,Cc1cc(OCC2CN(C(=O)COCc3ccccc3)CCO2)ccc1Cl (centres undefined),50.5% (active)
12,c1cc(-c2cc3ccccc3o2)cc(-n2cnnc2)c1,74.5% (active)
13,CC(O)CN1CCN(C(=O)c2cc(Cl)c(Cl)n2C)CC1 (centres undefined),-16.4%
14,N#Cc1c(-c2ccc(Br)cc2)csc1N1CCCCC1,38.9%
15,O=C(CCSc1ccc(C(F)(F)F)cn1)Nc1c(Cl)cccc1Cl,20.9%
16,Cc1cccc(NC(=O)C2CCN(c3c(F)cc(C#N)cc3F)CC2)n1,72.7% (active)
17,CN(C1CCCCC1)S(=O)(=O)NC1COc2ccccc21 (centres undefined),37.8%
18,CN(c1ccccc1)c1nnc(C(O)c2cc(F)c(F)c(F)c2)s1 (centres undefined),69.1% (active)
19,O=C(C=Cc1cccs1)NC1CCCCCC1,61.3% (active)
20,Cc1ccc(CNc2nc3c(s2)CCCC3)cc1,74% (active)
21,O=c1oc2ccccc2cc1S(=O)(=O)c1ccc(Cl)cc1,-58.5%
22,CC(=NNc1ccnc2cc(Cl)ccc12)c1ccc(C)o1,2.38%

row,SMILES,inhibition
1,Cc1cc(NC(=O)CNCc2csc(-c3cnccn3)n2)ccc1Cl,77.5% (active)
2,Cc1cc(OCC2CN(C(=O)Cc3cccc(Cl)c3)CCO2)ccc1Cl (centres undefined),31%
3,O=C1c2ccccc2S(=O)(=O)N1c1ccc(Cl)cc1,60.5% (active)
4,CC(=O)Nc1ccc(CC(=O)OCc2ccc(F)cc2)cc1,37.7%
5,Cc1ccc(C)c(C=c2sc(=CC(=O)C(C)(C)C)[nH]c2=O)c1,inactive
6,CC(C)c1cc(-n2ccnc2)n2ncc(-c3ccccc3)c2n1,inactive
7,Cc1cccc(-c2ccc(NC(=O)C3CCN(C(=O)c4ccc(F)cc4)CC3)cc2)c1,81.5% (active)
8,Cc1ccc(S(=O)(=O)NCC2CCN(c3ccccc3)C2)c(C)c1 (centres undefined),52.8% (active)
9,C/C=C/c1cc(C(=O)Nc2nc(C)cs2)cc(OC)c1OC,57.2% (active)
10,COc1ccc(S(=O)(=O)Oc2cccc(CNCc3ccc(F)cc3)c2)cc1,30.6%
11,Cc1nn(-c2ccccc2)c(N)c1N=Nc1cccc(Cl)c1,56% (active)
12,Cc1occc1C(=O)N1CCCC(C(=O)c2ccc(Oc3ccccc3)cc2)C1 (centres undefined),17%
13,Cc1cc(C)nc(SCc2cc(=O)n3[nH]c(C)c(-c4ccccc4)c3n2)n1,100% (active)
14,O=C(/C=C/C(=O)Oc1ccccc1C(=O)O)Oc1ccccc1C(=O)O,26.7%
15,OC(c1cc(F)cc(Cl)c1)c1ncc(-c2ccc(Cl)cc2)[nH]1 (centres undefined),86.1% (active)
16,O=C(Nc1cccc2cccnc12)N1CCCC1C1CCCC1 (centres undefined),27.2%
17,CCCCOC(=O)Nc1cc(C)c(Cl)cc1OC,45.3%
18,Cc1cccc(OCC(=O)NC(C)c2cc3ccccc3o2)c1C (centres undefined),83.5% (active)
19,Cn1nnc2c(=O)n(Cc3ccc(C(F)(F)F)cc3)cnc21,45.7%
20,CC(NC(=O)c1ccc(Cl)o1)c1ccc(C(F)(F)F)cc1 (centres undefined),85.3% (active)
